# TPT1 inh: C. albicans TPT1 enzyme inhibition; recombinant caTPT1, FP RNA substrate dephosphorylation; inhibition, % at 5 µM; 300,000 compounds, 0.81% hits;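 active = inhibition above the mean of all tested compounds plus 3 SD, set per screening campaign, cut at about 24% in these data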;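 also: plate controls were DMSO alone for no effect and ferristatin control at 100 nM for full effect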
# Rpn11 inh: inhibitors of human proteasome Rpn11 | AID 588493 | 360,000 compounds, 0.59% hits | O00487 | human 26S proteasome, Ub4-pepOG fluorescence polarization; 20S core pre-blocked with epoxomicin | inhibition, % at 20 µM;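 active = inhibition at 20 µM, scaled to each plate's controls, above about 33%, limit read from the data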
# PHOSPHO1 block: inhibitors of human PHOSPHO1 phosphatase; Q8TCT1; recombinant PHOSPHO1, absorbance phosphatase assay; inhibition, % at 13.3 µM; 290,000 compounds, 1.1% hits; AID 1565; in the data active = inhibition above about 60%
# Target sequence (Q8TCT1 whole entry, looked up): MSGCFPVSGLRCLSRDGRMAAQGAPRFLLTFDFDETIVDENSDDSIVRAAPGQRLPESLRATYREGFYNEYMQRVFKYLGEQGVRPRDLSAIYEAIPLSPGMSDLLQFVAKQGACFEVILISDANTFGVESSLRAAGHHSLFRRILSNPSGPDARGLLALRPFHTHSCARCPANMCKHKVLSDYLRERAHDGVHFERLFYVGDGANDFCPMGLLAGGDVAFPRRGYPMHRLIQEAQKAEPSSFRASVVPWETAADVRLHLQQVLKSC
# HNF4A DNA FP: change in binding of human HNF4 alpha to DNA; P41235; HNF4a-FITC DNA binding, fluorescence polarization, 1 h; activity change, % at 10 µM; 360,000 compounds, 0.3% hits; in the data active = activity change above about 30%, passing the limit was not always enough
# NRP1-CendR mod: NRP-1/CendR interaction modulation; FAM-RPARPAR peptide binding to NRP-1, fluorescence polarization; inhibition, % at 25 µM; 360,000 compounds, 0.85% hits; AID 602438;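 active = inhibition or corrected inhibition above about 18%, plus a signal ratio from 0.5 to 1.5, limit read from the data, passing the limit was not always enough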
# Fh CTSL1 inh: cathepsin L1 inhibition, PFM18AAP counter-screen; recombinant F. hepatica cathepsin L1, Z-Leu-Arg-MCA fluorescence; inhibition, % at 5.96 µM; 300,000 compounds, 0.49% hits;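 active = inhibition above the mean of all tested compounds plus 3 SD, set per screening campaign, cut at about 17% in these data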;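 also: 0% = plate median of test compound wells and 100% = 1 µM Z-Phe-Ala-diazomethylketone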
# Rpn11 confirm: Rpn11 inhibition confirmation, single concentration | shares compounds with Rpn11 inh | inhibition, % at 20 µM | 1,900 compounds, 29% hits | purified human 26S proteasome, Ub4-pepOG fluorescence polarization; proteasome pretreated with epoxomicin
# MMP-2 inh: blocks human MMP-2, flagging nonselective RPN11 hits; shares compounds with Rpn11 inh; recombinant MMP-2, FRET peptide cleavage fluorescence; inhibition, % at 20 µM; 1,900 compounds, 4% hits; AID 602330;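 also: human MMP-2 activated beforehand with APMA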
# Thrombin FP: blocks bovine thrombin, flagging nonselective RPN11 hits. shares compounds with Rpn11 inh. bovine thrombin cleavage of Ub4-pepOG, fluorescence polarization. inhibition, % at 20 µM. 1,900 compounds, 13% hits. AID 602333;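 active = mean inhibition at least 40% at 20 µM, or signal 3 deviations below plate average, so some actives read negative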;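 also: plate controls were thrombin with DMSO for no effect and buffer wells lacking thrombin for full effect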
# * marks the source's active call; other numbers are inactive results; . = no result shown. Compounds with a hit are over-represented: about 3.3% of the library has one in this group of screens. Rule as the data show it, unless noted: active = inhibition above about 40%; inactive = the rest.
SMILES,TPT1 inh,Rpn11 inh,PHOSPHO1 block,HNF4A DNA FP,NRP1-CendR mod,Fh CTSL1 inh,Rpn11 confirm,MMP-2 inh,Thrombin FP
CCCn1nnnc1SCC(=O)N1CCCC1,6,-3,-3,2,-4,-1,.,.,.
Cc1ccccc1CN1C(=O)C(C)Sc2ccc(-c3ccco3)cc21 (centres undefined),.,60*,.,19,-92,.,46*,4,25
CCOC1=C2CN(S(=O)(=O)c3ccc(C)cc3)[C@H](c3ccccc3)C[C@@H]2N(S(C)(=O)=O)[C@H](c2ccccc2)C1,.,48*,.,14,-24,.,28,-11,19
O=C(O)c1cccc(-n2cccc2/C=C2/NC(=O)N(Cc3ccccc3F)C2=O)c1,0,-8,16,-10,-26,2,.,.,.
COc1cc(Nc2nc3c(N)cc(C(F)(F)F)cc3nc2-c2ccccc2)cc(OC)c1OC,.,7,.,-3,-23,.,.,.,.
C=CCn1nc([N+](=O)[O-])nc1Sc1cccc2cccnc12,3,67*,0,-5,-10,4,28,3,-15
Cc1cnc(C(=O)N(c2ccc(N3CCOCC3)cc2)C2C(=O)Nc3ccccc3N=C2c2ccc3c(c2)OCO3)cn1 (centres undefined),.,40,.,-1,5,.,.,.,.
Cc1c(C(C)(C)O)[nH]c2ccc(C(F)(F)F)cc12,-2,-4,-30,-1,4,-1,.,.,.
CCn1ncc(Br)c1C(=O)Nc1cccc(C(C)=O)c1,-4,-2,5,2,4,0,.,.,.
Cc1ccc(-c2nnc(Nc3ccc4c(c3)nc(C)n4C)c3ccccc23)cc1,-2,9,23,5,4,1,.,.,.
Cn1c(=O)c2c(nc(NNC(=O)C(F)(F)F)n2C)n(C)c1=O,2,0,23,-1,-2,-2,.,.,.
O=C(Cc1cccs1)N(Cc1cccs1)C1(C(=O)NC2CCCC2)CCCCC1,-2,136*,19,0,7,-2,2,-6,6
CCCCCCn1cc(CN2CC(N3CCCCC3)CS2(=O)=O)nn1 (centres undefined),.,.,.,0,-11,.,.,.,.
Cn1cc(S(=O)(=O)CC(=O)N2CCCc3ccccc32)c2ccccc21,0,70*,1,13,1,-2,-3,-28,-4
NCCCC[C@H]1CN=C(N)N1CC1CCCCC1,0,34*,.,-29,-2,-3,-12,-3,47*
CC(C)Cn1c(N)c(C(=O)COC(=O)c2cc(-c3ccco3)nc3ccccc23)c(=O)n(C)c1=O,16,41*,21,0,-88,4,4,-37,10
O=C(CN1C(=O)/C(=C/c2ccco2)SC1=S)Nc1ccc(O)c(C(=O)O)c1,12,81*,2,-28,-107,-4,17,10,9
Cc1nnsc1C(=O)NC1CCCc2c1cnn2-c1ccc(F)cc1F (centres undefined),3,42*,9,6,-20,1,12,-48,-3
Cc1sc2nc(CN(C(=O)NCc3ccccc3)C3CCCC3)[nH]c(=O)c2c1C,-2,3,24,-5,9,6,.,.,.
COc1cc(OC)cc(-c2nnc(Nc3nc4c(F)cccc4s3)o2)c1,-6,114*,1,12,-8,0,76*,32,-8
O=C(N/N=C/c1cn(-c2ccccc2)nc1-c1ccc2c(c1)OCCO2)c1ccncc1,0,82*,18,0,-6,2,15,-8,-7
Cc1ccc(C(=O)NNC(=O)CCC(=O)Nc2cc(C)on2)cc1,-4,-4,1,-3,-6,0,.,.,.
COC(=O)c1cc(Br)c(=O)n(CCc2ccc(F)cc2)c1,1,93*,2,1,-11,1,-16,-20,-16
CCOCCCNC(=O)/C(C#N)=C/c1ccc([N+](=O)[O-])o1,0,37*,17,0,-51,-1,18,-31,18
Cc1cc(SCC(=O)c2ccc(Cl)cc2)nc(=O)[nH]1,7,37*,13,8,-38,-3,1,-14,-7
C/C(CC(=O)NCc1ccco1)=N\NC(=O)COc1ccc(C)cc1,3,-4,-18,0,4,0,.,.,.

# Screening results (PubChem)
